This excerpt belongs to a sample that is enriched for hits.
KDM5B inhibitor: Primary screen for KDM5B Histone Demethylases FDH-coupled qHTS; KDM5B demethylase, FDH-coupled NADH fluorescence (FDH is formaldehyde dehydrogenase); Potency, µM (doses to about 57.7 µM), actives largely listed as inhibitors; 220,000 tested, 2.6% active; active = well fitted inhibition curve with a large enough effect; also: 0% is about no effect; nearly all actives have a fitted effect of over 70% in size
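qHTS format, multiple compound concentrations. Buffer 50 mM HEPES pH 7.5/0.01% Tween-20; 200 nM KDM5BΔAP final; 10 min compound preincubation; substrate-mix levels 12.5 µM peptide, 25 µM α-KG, 0.25 mM NAD⁺; 30 min RT; ΔRFU.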
Starred values were filed as active, the others as inactive. Potency is read from the fitted curve at half-maximal effect.

What do the screens show for `CC1(C)C2CCC1(C(=O)Nc1cccc(C(F)(F)F)c1)c1nc(C#N)c(C#N)nc12` (stereo not drawn)?
KDM5B inhibitor: inactive

What do the screens show for `CCCNC(=O)Cc1csc2nc(C)c(-c3cc(C)n(-c4cc(Cl)ccc4C)n3)c(=O)n12`?
KDM5B inhibitor: 28µM*

What do the screens show for `Cc1nc2cc(-c3ccccc3)nn2c(C)c1CCC(=O)NCCc1ccccc1`?
KDM5B inhibitor: inactive

Results for Cc1cc(C(=O)N2CCOCC2)c2c(C3CCNCC3)noc2n1 ?
KDM5B inhibitor: inactive

How did COc1cnc(CSc2ncccn2)cc1OCC(=O)N1CCCc2ccccc21 do in these assays?
KDM5B inhibitor: inactive

What do the screens show for `O=C1N(C2CCN(S(=O)(=O)c3cccnc3)CC2)C(c2ccncc2)C12CCCCC2` (stereo not drawn)?
KDM5B inhibitor: inactive

What do the screens show for `O=C(Nc1ccccc1)O[C@@H]1CO[C@H]2[C@@H]1OC[C@@H]2n1nnnc1SC1CCCC1`?
KDM5B inhibitor: inactive

Results for COCC(=O)Nc1ccc(-c2c(C(C)C)nn(-c3cccc(F)c3)c2OC(C)=O)cc1 ?
KDM5B inhibitor: inactive

Results for O=C(Nc1ccc(Cl)cc1Cl)c1cc(=O)[nH]c2ccc(S(=O)(=O)N3CCOCC3)cc12 ?
KDM5B inhibitor: inactive

What do the screens show for `CCCn1c(N2CCN(Cc3c(F)cccc3Cl)CC2)nc2c1c(=O)[nH]c(=O)n2C`?
KDM5B inhibitor: inactive

Results for CCCc1cc(=O)[nH]c(SCc2nc(-c3ccc(C)c(F)c3)no2)n1 ?
KDM5B inhibitor: inactive

How did Cn1c(=O)c2c(ncn2CCC(=O)Nc2ccc(F)c(Cl)c2)n(C)c1=O do in these assays?
KDM5B inhibitor: inactive

How did CCCn1c(N2CCN(C(=O)c3ccc(OC)cc3)CC2)nc2sc3c(c2c1=O)CCCC3 do in these assays?
KDM5B inhibitor: inactive

What do the screens show for `CC(NC(=O)c1ccc2c(c1)NC(=O)CCS2)c1ccncc1` (stereo not drawn)?
KDM5B inhibitor: inactive

Results for COc1cc(OC)c(OC)cc1/C=C/C(=O)c1ccc(OC(F)F)cc1 ?
KDM5B inhibitor: inactive

What do the screens show for `O=C(c1nnc(CNc2ccccn2)n1-c1cccnc1)N1CCC[C@@H]1C(c1ccccc1)c1ccccc1`?
KDM5B inhibitor: 13µM*

What do the screens show for `CCn1cnc2c1c(=O)n(CC(=O)Nc1cccc(C(C)=O)c1)c(=O)n2Cc1ccccc1`?
KDM5B inhibitor: inactive

What do the screens show for `CCOc1ccc(CCNc2nc3c(-c4ccc(C)cc4)nnn3c3ccccc23)cc1OCC`?
KDM5B inhibitor: inactive

What do the screens show for `CCCn1nc(C(=O)N(C)Cc2ccc(F)cc2)c2ccccc2c1=O`?
KDM5B inhibitor: inactive

Results for CCC(CC)CN1CC2(CCN(C(=O)CCc3cc(=O)[nH]o3)CC2)OC1=O ?
KDM5B inhibitor: inactive

How did O=C(Nc1ccc(F)c(F)c1)N1CCc2c(c3ccccc3n2CC2CC2)C1 do in these assays?
KDM5B inhibitor: 22µM*

What do the screens show for `CC(C)c1ccc(N2CC(C(=O)NCc3nc(C(C)C)no3)CC2=O)cc1` (stereo not drawn)?
KDM5B inhibitor: inactive

What do the screens show for `O=C(CCN=C1NS(=O)(=O)c2ccccc21)N(Cc1ccc(F)cc1)C1CC1`?
KDM5B inhibitor: inactive

Results for O=C(C1CCCN(C2CCN(C3Cc4ccccc4C3)CC2)C1)N1CCCC1 (stereo not drawn) ?
KDM5B inhibitor: inactive

How did O=C(COc1ncnc2sc3c(c12)CCC3)N1CCc2ccccc2C1 do in these assays?
KDM5B inhibitor: inactive

How did CC(C)(C)c1ccc(C(=O)Nc2ccc(F)c(Cl)c2)cc1 do in these assays?
KDM5B inhibitor: inactive

How did COC(=O)CNC(=O)c1cc(-c2ccccc2OC)c2nncn2n1 do in these assays?
KDM5B inhibitor: inactive

How did COc1ccc(C(=O)NCC2Cn3cccc3CN2Cc2cccnc2)cc1 (stereo not drawn) do in these assays?
KDM5B inhibitor: 13µM*

How did CCN(CC)c1ccc(NS(=O)(=O)c2ccc(C3CCCCC3)cc2)cc1C(=O)O do in these assays?
KDM5B inhibitor: inactive

What do the screens show for `Oc1ccccc1CN1CCC[C@H]1c1nc(-c2ccc(N3CCOCC3)nc2)no1`?
KDM5B inhibitor: 35µM*

Results for COCc1nc2nc(-c3ccccc3)c(Nc3ccc(F)cc3)cc2n1C ?
KDM5B inhibitor: 32µM*

How did O=C(NC1CCCC1)c1csc(N2CCN(c3ccccc3F)CC2)n1 do in these assays?
KDM5B inhibitor: inactive

Results for CC1=C[C@@H](CN(C)Cc2cccnc2)[C@H](C(C)C)C[C@H]1Cc1nnc(-c2ccc([N+](=O)[O-])cc2)o1 ?
KDM5B inhibitor: 13µM*

What do the screens show for `CCc1ccc(C(=O)NCc2ccnc(N3CCN(C)CC3)c2)o1`?
KDM5B inhibitor: inactive

Results for CC(C)C(=O)NC(Nc1ccccc1Cl)C(Cl)(Cl)Cl (stereo not drawn) ?
KDM5B inhibitor: inactive

How did CCN(CC)CCCN(C)C(=O)Cn1nc(Cc2ccncc2)c2ccccc2c1=O do in these assays?
KDM5B inhibitor: inactive

Results for CCn1nccc1C(=O)N1CCC(Cc2ccc(C(=O)NCCOC)cc2)CC1 ?
KDM5B inhibitor: inactive

Results for O=C1Nc2ccc(-c3ccc(F)cc3F)cc2C(=O)N2CC[C@H](NC(=O)N3CCOCC3)[C@@H]12 ?
KDM5B inhibitor: inactive

What do the screens show for `CC(C)CNC(=O)C1(CCO)CCN(c2ncccn2)C1` (stereo not drawn)?
KDM5B inhibitor: 25µM*

Results for Cc1ccc(-n2ccn3c(CCC(=O)Nc4ccc(F)c(Cl)c4)nnc3c2=O)cc1C ?
KDM5B inhibitor: inactive

How did CN(C(=O)Cn1c(=O)c2c(ncn2C2CCCC2)n(Cc2ccccc2)c1=O)C1CCS(=O)(=O)C1 (stereo not drawn) do in these assays?
KDM5B inhibitor: inactive

Bioassay records from PubChem BioAssay.
